In all, about 2,500 compounds went through this assay and about 1,100 (44%) were called active.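 The calls were made as follows: active = inhibition above 50% at 4 µM in the single-point screen; inactive = inhibition of 50% or less.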 So high a share suggests a set chosen from earlier hits. This is one part of the list.

A short description of this assay: TNF-a-driven NF-kB reporter inhibitors, primary screen, selectivity assay for NOD1/NOD2 signaling inhibitor project, cell-based, HEK293T NF-kB-Luc, luminescence (AID 1852). The conditions noted are these: TNF-a induced, 14 h, at 4 µM, hits give high values.
Usually inhibition stands for the drop in the measured response relative to a control, in per cent. Take `O=C(CSc1ncnc2c1oc1ccccc12)N1CCCc2ccccc21`: the inhibition was 18.1% (inactive).

Regarding `O=C(C1CCC(CNS(=O)(=O)c2cccs2)CC1)N1CCN(c2ccc(Cl)cc2)CC1` (stereo not given), the inhibition is 67.1% (active). Turning to `CCN(c1ccccc1)S(=O)(=O)c1ccc(NC(=S)NC(=O)c2cccs2)cc1`, the inhibition is 43.4% (inactive). Regarding `COc1ccc(OC)c(/C=C/c2ccc3cccc(O)c3n2)c1`, the inhibition is 105% (active). Under `Cc1ccc(-c2nc3cccnc3s2)cc1NS(=O)(=O)c1ccc2c(c1)OCCO2` stands 27.3% (inactive); under `O=S(=O)(c1ccc(N=C2NN=C(c3cc(F)ccc3F)CS2)cc1)N1CCOCC1`, 77.4% (active). In the case of `Cc1oc(-c2cc(F)ccc2F)nc1CN1CCN(c2ncnc3ccccc23)CC1`, the inhibition was 104% (active).

On to `CC1CN(C(=O)/C=C/c2ccc([N+](=O)[O-])s2)CC(C)O1` (stereo not given), for which the inhibition is 41% (inactive). `COc1ccc(NC(=S)NC(NC(=O)c2ccc(Cl)cc2Cl)C(Cl)(Cl)Cl)c([N+](=O)[O-])c1` (stereo not given): the inhibition is 34.9% (inactive). For the molecule `COc1ccc(Nc2nc(C(=O)N3CCc4ccccc4C3)cs2)cc1`, the inhibition was 20.3% (inactive). As for `Cc1ccc(-c2c(C#N)c(N)n3c(nc4ccccc43)c2C#N)cc1`, the figure is 33.8% (inactive); as for `Nc1ncnc(NCc2ccc(F)cc2)c1[N+](=O)[O-]`, 60.6% (active). On to `Cc1ccc(-c2nc(NC(=O)c3nn(C)cc3[N+](=O)[O-])sc2C)cc1`, for which the inhibition was 39.6% (inactive).

Consider `COc1cccc(N2CCN(c3ncnc4c3[nH]c3ccccc34)CC2C)c1` (stereo not given), for which the inhibition is 106% (active). As for `O=C(c1ccc(S(=O)(=O)c2cccc(Cl)c2)c([N+](=O)[O-])c1)N1CCN(c2ccccn2)CC1`, the figure is 35.5% (inactive); as for `CCCC(=O)NC(c1cccs1)c1cc([N+](=O)[O-])c2cccnc2c1O` (stereo not given), 71.3% (active); as for `O=C(Nc1ccc(Br)c2ccccc12)c1ccc2ccccc2c1O`, 42.5% (inactive). Take `O=C(N/C(=C/c1ccc([N+](=O)[O-])cc1)C(=O)N1CCOCC1)c1ccco1`: the inhibition is 14% (inactive).

Consider `COc1cc(/C=C2\CCC/C(=C\c3ccc(O)c(OC)c3)C2=O)ccc1O`, for which the inhibition was 9.3% (inactive). Under `Cc1ccc(N=Nc2ccc(O)c3ncccc23)cc1C` stands 105% (active); under `COc1ccccc1C(=O)Nc1nc2ccccc2[nH]1`, 82.8% (active). As to `O=C(N/N=C/c1cn(-c2ccccc2)nc1-c1cc2ccccc2o1)c1c[nH]c2ccccc12`, the inhibition is -224% (inactive).

Consider `CCN1/C(=C/c2ccc3cc(C)ccc3[n+]2CC)Sc2cc(C)c(C)cc21`, for which the inhibition is 54.5% (active). `N#CCCS(=O)(=O)c1nnnn1-c1ccccc1`: the inhibition is 75.5% (active).

Regarding `Cc1ccc(OCCN2CCN(c3ncnc4sc(C)c(C)c34)CC2)cc1`, the inhibition is 63% (active).

As for `COc1ccc(C(=O)NC2CCCc3c2cnn3-c2ccccc2F)o1` (stereo not given), the inhibition was -21.5% (inactive). Turning to `Cc1cc(/C=C2\SC(=S)N(C)C2=O)c(C)n1-c1ccc(O)cc1`, the inhibition is 24.7% (inactive).

Consider `Cn1c(=O)c(C(=O)CCl)c(N)n(Cc2ccccc2)c1=O`, for which the inhibition was 72.4% (active). For `CSc1cccc(NS(=O)(=O)c2ccc(-c3coc(C)n3)cc2)c1`, the inhibition is 24.6% (inactive).

As to `Oc1ccc(Oc2ccc3c(C(F)(F)F)cc(C(F)(F)F)nc3n2)cc1`, the inhibition is 45.2% (inactive). On to `O=C(CN1C(=O)c2ccccc2S1(=O)=O)c1ccc(F)cc1`, for which the inhibition was 29.1% (inactive).

On to `N#Cc1ccc(Cl)cc1NC(=O)CSc1nc2nc(-c3cccs3)cc(C(F)(F)F)c2c(=O)[nH]1`, for which the inhibition was 46.8% (inactive). For the molecule `O=C(Nc1ccccc1C(=O)O)c1cc(S(=O)(=O)Nc2ccccc2)ccc1Cl`, the inhibition was 58.9% (active). In the case of `CCOc1ccccc1NC(=O)CSc1nnc(Cc2cccn2C)n1-c1ccc(F)cc1`, the inhibition is 56.8% (active). As to `COc1ccc2[nH]c(=O)c3c(c2c1)OC(C)(C)C=C3`, the inhibition is 74.7% (active).

For the molecule `CCCCCCc1cc2cc(-c3nnc(-c4ccccc4O)o3)c(=O)oc2cc1O`, the inhibition was 22.1% (inactive). As for `O=C(c1ccc2c(c1)CCN2S(=O)(=O)c1ccccc1)N1CCN(c2ccc(F)cc2)CC1`, the inhibition was 65.3% (active). Consider `CCCCCCc1cc2cc(-c3nnc(-c4ccccc4OC)o3)c(=O)oc2cc1O`, for which the inhibition was -7.1% (inactive). As for `Cc1c(C(=O)N/N=C/c2c(O)ccc3ccccc23)nnn1-c1nonc1N`, the inhibition was 89% (active).

Take `CC(=O)n1cc(N(C(=O)CCl)c2ccc(C)cc2)c2ccccc21`: the inhibition is 53.1% (active).

Regarding `Cc1cc(Cl)c(S(=O)(=O)N2CCSCC2)cc1OCC(=O)NC1CCCCC1`, the inhibition is 44.2% (inactive). As for `CC1=NN(c2ccc(Cl)cc2)C(=O)C1C(c1ccccc1O)c1c(C)[nH]n(-c2ccc(Cl)cc2)c1=O` (stereo not given), the figure is -30.7% (inactive). For the molecule `COc1ccc(O)c(-c2[nH]ncc2C(=O)c2ccccc2)c1`, the inhibition is 9.4% (inactive). For `c1ccc(CCc2nn3c(-c4ccncc4)nnc3s2)cc1`, the inhibition was 82.6% (active). Under `O=C(N/N=C/c1ccccn1)c1cc(-c2ccccc2)nc2ccccc12` stands 99.1% (active); under `CCOc1cc(Br)cc(/C=N/NC(=O)c2cccnc2)c1O`, 69.2% (active); under `CCCCNC(=S)Nc1ccc(C(F)(F)F)cc1`, -47.5% (inactive). As for `COc1ccc2cc3c(N)nn(C(=O)c4ccccc4Cl)c3nc2c1`, the figure is 94.3% (active); as for `CCOC(=O)c1c(-c2ccccc2)csc1NC(=O)CSc1nc(N)cc(N)n1`, 61.5% (active); as for `O=c1cc(C(F)(F)F)nc(SCc2cccc3ccccc23)[nH]1`, 61.3% (active). As for `Cc1ccc(OCCCCn2cnc3ccccc32)cc1`, the figure is 26.7% (inactive).

As for `O=C(CN1C(=O)c2ccccc2S1(=O)=O)c1ccc2c(c1)OCCCO2`, the inhibition was 95.7% (active). Regarding `COc1cc(Cl)c(C)cc1NC(=O)CN(C)Cc1cccc(OC)c1OC`, the inhibition is 57.5% (active).

Take `CCOC(=O)c1sc(NC(=O)CSc2nc3c(cc2C#N)CCCCCC3)c(C#N)c1C`: the inhibition was 52.1% (active). With `CC(C)(C)NC(=S)N/N=C/c1cc(Br)c(O)c(Br)c1`, the inhibition is 34.5% (inactive).

Turning to `O=C(COc1ccc2ccccc2c1)Nc1ccc(Br)cc1C(=O)O`, the inhibition is -2.8% (inactive). For `O=[N+]([O-])c1cc(S(=O)(=O)Nc2cccc(C(F)(F)F)c2)ccc1-n1nnc2ccccc21`, the inhibition is 68.7% (active). As for `O=C1NC(=O)/C(=C\c2ccc(Oc3cnccn3)cc2)S1`, the inhibition is -64.2% (inactive). Take `Cc1ccccc1NC1=C/C(=N\S(=O)(=O)c2ccc(C(=O)O)cc2)c2ccccc2C1=O`: the inhibition is 104% (active).

For `Cc1ccccc1CN(CC(=O)Nc1cccc([N+](=O)[O-])c1)S(=O)(=O)c1ccc(Cl)cc1`, the inhibition was -15.8% (inactive). Regarding `Nc1ncnc(Sc2ccc(Cl)cc2)c1[N+](=O)[O-]`, the inhibition is 1% (inactive).

In the case of `O=C(CN1CCOCC1)Nc1nc(-c2ccc3c(c2)CCN3S(=O)(=O)c2ccccc2)cs1`, the inhibition was -1% (inactive). On to `Cc1onc(-c2ccccc2)c1C(=O)Nc1ncc([N+](=O)[O-])s1`, for which the inhibition is 48.5% (inactive). For the molecule `O=C(CCl)Nc1cccc(S(=O)(=O)N2CCCCCC2)c1`, the inhibition is 30.6% (inactive). For the molecule `COc1ccccc1NC(=O)c1cc2cc(Br)ccc2cc1O`, the inhibition is 82.6% (active). Under `Fc1cccc(NC(=S)NNc2c3ccccc3nc3ccccc23)c1` stands 20.7% (inactive); under `CCCOc1ccc(/C=N/NC(=S)Nc2ccccc2[N+](=O)[O-])c(O)c1`, 15.1% (inactive).

As for `C=CCn1c(C)cc(C(=O)COc2ccc(C)nc2[N+](=O)[O-])c1C`, the inhibition was 30% (inactive). Regarding `O=C(NC(=S)N1CCN(c2ccc(F)cc2)CC1)c1cccs1`, the inhibition was 11.7% (inactive). For `CC1=CC(C)(C)Nc2ccc(OC(=O)CN3C(=O)C4CCCCC4C3=O)cc21` (stereo not given), the inhibition was 42.7% (inactive). Under `O=[N+]([O-])c1cccc(S(=O)(=O)Nc2nc3ccccc3nc2Nc2cccc(S(=O)(=O)N3CCCCC3)c2)c1` stands 97.6% (active); under `NC(=S)n1[nH]c(-c2ccc([N+](=O)[O-])cc2)c(N=Nc2cccc(Cl)c2)c1=O`, 86.9% (active). For the molecule `O=C1N(Cc2cccc(Cl)c2)C[C@@H]2C[C@@H](c3cccn3-c3cccnc3)N3CCC[C@@]123`, the inhibition was 4.8% (inactive). Under `Cc1ccc(S(=O)(=O)Nc2cccc3ncccc23)s1` stands 96.4% (active). As for `COc1ccc(C(NC(C)=O)c2ccc3cccnc3c2O)c(OC)c1` (stereo not given), the figure is 99.8% (active). As for `COc1ccc2c(c1)c(C(C)=O)c(C)n2CCc1ccccc1`, the figure is 53.2% (active).

As for `CC1C/C(=C/c2ccncc2)C(=O)/C(=C/c2ccncc2)C1` (stereo not given), the inhibition is 106% (active).

Take `C[C@@H](C(=O)Nc1ccc2ccccc2c1)[C@@H]1C[C@@]1(C)[C@@H](NC(=O)c1cccnc1)c1ccccc1`: the inhibition was 11% (inactive). For `O=C(CCl)Nc1cc(SCC(O)CO)cc([N+](=O)[O-])c1` (stereo not given), the inhibition was 96.6% (active). For the molecule `Cc1cc(C(=O)N/N=C/c2ccc([N+](=O)[O-])s2)c2ccccc2n1`, the inhibition was 37.2% (inactive). For `C/C=C/Cn1c(SCCCc2ccccc2)nc2c1c(=O)[nH]c(=O)n2C`, the inhibition was 5.5% (inactive). On to `COc1ccc(C(=O)c2ccccc2)c2c(O)ccc(C(=O)c3ccccc3)c12`, for which the inhibition was 53.3% (active). As for `Cc1ccc2cccc(NS(=O)(=O)c3ccccc3)c2n1`, the figure is 62.8% (active); as for `O=C(N/N=C/c1cc(Cl)c(O)c(Cl)c1)c1cc2c(ccc3ccccc32)o1`, 42.9% (inactive); as for `COc1cccc(C(=O)N/N=C(/c2ccccc2)c2ccccn2)c1`, 62.2% (active). Consider `CCn1cc(CN2CCCC(C(=O)c3ccc(-c4ccccc4)cc3)C2)cn1` (stereo not given), for which the inhibition was 5.2% (inactive). With `COc1ccc(NC(=O)C2CCN(c3ncnc4c3nc3n4CCCCC3)CC2)cc1Cl`, the inhibition was 43.2% (inactive). Regarding `O=C(Nc1ccccc1C(=O)Nc1nnc(C(F)(F)F)s1)c1ccccc1Cl`, the inhibition is 86.7% (active). On to `Cc1ccc(CNC(=O)C2CCCN(S(=O)(=O)c3cccc4nonc34)C2)cc1` (stereo not given), for which the inhibition was 43.1% (inactive).

Take `Cc1cc(N/N=C/c2ccccc2[N+](=O)[O-])nc(-n2nc(C)cc2C)n1`: the inhibition is 1.1% (inactive). As for `Cn1c(/C=C/c2ccc(Cl)cc2Cl)c([N+](=O)[O-])c(=O)n(C)c1=O`, the inhibition is 71.4% (active). Under `O=C(Nc1sc2c(c1C(=O)O)CCCC2)c1ccc(Cl)cc1` stands 29.8% (inactive); under `Cc1csc(NC(=O)c2cc([N+](=O)[O-])cc([N+](=O)[O-])c2)n1`, -6.5% (inactive). Regarding `COc1ccc(-c2nnc(NC(=O)c3ccc(F)cc3)o2)cc1`, the inhibition was 102% (active). Take `C=CCn1c(SCC(=O)Nc2sccc2C(N)=O)nc2sc(CC)cc2c1=O`: the inhibition was 44.9% (inactive).

For the origin of these results see PubChem BioAssay AID1852 (Sanford-Burnham Center for Chemical Genomics, 2009).
